# Among all 39,000 compounds or so, about 3,300 (8.5%) were called active. For the sample, actives were picked, then their nearest neighbours and some compounds at random.
# Test system: HepG2
# Assay: cytotoxicity call (relative viability < 0.9)
# Settings: 10 µM
row,Structure (SMILES),cytotoxicity call
1,Cc1noc(C)c1S(=O)(=O)N(C)C[C@H]1Oc2ccc(NC(=O)Cc3cn(C)c4ccccc34)cc2CC(=O)N([C@@H](C)CO)C[C@H]1C,inactive
2,CC(C)NC(=O)Nc1ccc2c(c1)C(=O)N([C@H](C)CO)C[C@@H](C)[C@@H](CN(C)C(=O)Nc1ccc(C(F)(F)F)cc1)OCCCC[C@@H](C)O2,active
3,O=C1N[C@H](Cc2c[nH]c3ccccc23)COC(=O)[C@H](Cc2ccc(F)cc2)CC=CC[C@@H]1CC(=O)N(CCO)Cc1ccccc1,inactive
4,CSc1nc(C)cc(OCCO)n1,inactive
5,C[C@@H]1CCCCO[C@H](CN(C)Cc2ccc(C(F)(F)F)cc2)[C@H](C)CN([C@H](C)CO)C(=O)c2cc(NC(=O)c3ccncc3)ccc2O1,inactive
6,COc1ccc(S(=O)(=O)N(C)C[C@@H]2Oc3ncc(C#Cc4ccccc4)cc3C(=O)N([C@H](C)CO)C[C@@H]2C)cc1,inactive
7,CC(C)CC#Cc1ccc2c(c1)O[C@@H](CN(C)C(=O)c1ccncc1)[C@H](C)CN([C@@H](C)CO)S2(=O)=O,inactive
8,COC(=O)[C@@H](NC(=O)Cn1cc(CCC(=O)NO)nn1)c1ccccc1,inactive
9,C[C@@H]1CCCCO[C@@H](CN(C)CC2CCCCC2)[C@H](C)CN([C@@H](C)CO)C(=O)c2cc(NS(=O)(=O)c3ccc(F)cc3)ccc2O1,active
10,CCC(=O)N[C@@H]1CC[C@@H](CC(=O)OC)O[C@H]1CO,inactive
11,COc1ccc(NC(=O)N(C)C[C@@H]2Oc3ccc(NS(=O)(=O)c4cn(C)cn4)cc3CC(=O)N([C@H](C)CO)C[C@H]2C)cc1,inactive
12,COc1ccc(S(=O)(=O)Nc2ccc3c(c2)CC(=O)N([C@H](C)CO)C[C@@H](C)[C@H](CN(C)S(=O)(=O)c2cccs2)O3)cc1,inactive
13,C[C@H]1CN([C@@H](C)CO)S(=O)(=O)c2ccc(C#Cc3ccccc3)cc2O[C@@H]1CN(C)C(=O)Cc1ccccn1,inactive
14,Cc1noc(C)c1NC(=O)Nc1ccc2c(c1)C(=O)N([C@H](C)CO)C[C@@H](C)[C@@H](CN(C)Cc1ccc(Cl)c(Cl)c1)OCCCC[C@H](C)O2,active
15,COc1ccc(NC(=O)N(C)C[C@H]2OCCCC[C@H](C)Oc3ccc(NS(=O)(=O)c4c(C)noc4C)cc3C(=O)N([C@@H](C)CO)C[C@@H]2C)cc1,inactive
16,C[C@@H]1CCCCO[C@@H](CN(C)CC2CCCCC2)[C@@H](C)CN([C@H](C)CO)C(=O)c2cc(NS(=O)(=O)c3ccc(Cl)cc3)ccc2O1,inactive
17,COc1ccc(NC(=O)Nc2ccc3c(c2)CC(=O)N([C@@H](C)CO)C[C@H](C)[C@H](CN(C)C(=O)Nc2ccc(C(F)(F)F)cc2)O3)cc1,active
18,O=C(O)c1ccc2ccccc2c1,inactive
19,C[C@H]1CN([C@@H](C)CO)C(=O)c2cc(C#Cc3ccccc3F)cnc2O[C@@H]1CN(C)S(=O)(=O)c1ccccc1F,inactive
20,C[C@H](CO)N1C[C@H](C)[C@@H](CN(C)Cc2ccc(-c3ccccc3)cc2)Oc2ccc(NC(=O)Nc3cccc4ccccc34)cc2CC1=O,inactive
21,CCOC(=O)c1c(CN2CCN(c3ccccc3)CC2)n(-c2ccccc2)c2cc(Br)c(OC)cc12,inactive
22,C[C@H](CO)N1C[C@H](C)[C@H](CN(C)C(=O)Nc2ccc(F)cc2)Oc2c(NS(=O)(=O)c3cn(C)cn3)cccc2C1=O,inactive
23,C[C@H](CO)N1C[C@H](C)[C@H](CN(C)Cc2ccc(C(=O)Nc3ccccc3N)cc2)Oc2ccc(NC(=O)Cc3cn(C)c4ccccc34)cc2CC1=O,active
24,C[C@H](CO)N1C[C@H](C)[C@@H](CN(C)CC2CC2)OCCCC[C@H](C)Oc2ccc(NC(=O)Nc3ccc(F)cc3)cc2C1=O,inactive

row,Structure (SMILES),cytotoxicity call
1,C[C@H]1CN([C@@H](C)CO)C(=O)Cc2cc(NC(=O)CCN3CCOCC3)ccc2O[C@@H]1CN(C)Cc1ccncc1,inactive
2,C=CC(C)(O)CCC1C(C)(O)CCC2C(C)(C)CCCC21C (stereo unspecified),inactive
3,C[C@H]1CCCCO[C@H](CN(C)Cc2ccc3c(c2)OCO3)[C@@H](C)CN([C@@H](C)CO)C(=O)c2cc(NC(=O)Nc3cccc4ccccc34)ccc2O1,active
4,COC(=O)c1c2oc(c1C(=O)OC)C(=O)N[C@@H](Cc1ccccc1)Cn1cc(nn1)CNC(=O)[C@@H](Cc1ccccc1)NC(=O)N[C@@H](CO)CC2,inactive
5,C[C@H](CO)N1C[C@H](C)[C@@H](CN(C)C(=O)Nc2ccc3c(c2)OCO3)Oc2ccc(NC(=O)Nc3cccc4ccccc34)cc2CC1=O,inactive
6,C[C@H]1CN([C@@H](C)CO)C(=O)c2cc(NC(=O)CCN3CCOCC3)ccc2O[C@@H]1CN(C)CC1CCCCC1,inactive
7,C[C@@H]1CCCCO[C@@H](CN(C)C(=O)CCC(F)(F)F)[C@@H](C)CN([C@H](C)CO)C(=O)c2cc(NC(=O)Nc3ccccc3)ccc2O1,inactive
8,C[C@H](CO)N1C[C@H](C)[C@H](CN(C)S(=O)(=O)c2ccccc2)Oc2c(NS(C)(=O)=O)cccc2C1=O,inactive
9,C[C@@H]1CN([C@H](C)CO)C(=O)c2cc(NS(=O)(=O)c3ccc(Cl)cc3)ccc2O[C@@H](C)CCCCO[C@@H]1CN(C)C(=O)c1ccncc1,inactive
10,C[C@H](CO)N1C[C@H](C)[C@H](CN(C)Cc2ccc(-c3ccccc3)cc2)Oc2ccc(NS(=O)(=O)c3ccc(Cl)cc3)cc2C1=O,active
11,CCOc1nc2c(N)ncnc2n1CC,inactive
12,O=C1CCc2ccc(OCCCCN3CCN(c4cccc(Cl)c4Cl)CC3)cc2N1,active
13,C[C@@H]1CN([C@@H](C)CO)C(=O)c2cc(NS(=O)(=O)c3ccc(F)cc3)ccc2O[C@H]1CN(C)CC1CC1,inactive
14,C[C@@H]1CCCCO[C@H](CN(C)Cc2ccccc2)[C@@H](C)CN([C@@H](C)CO)C(=O)c2cc(NC(=O)NC3CCCCC3)ccc2O1,active
15,C[C@@H]1CN([C@@H](C)CO)S(=O)(=O)c2ccc(Br)cc2O[C@@H]1CN(C)C(=O)NC1CCCCC1,inactive
16,C[C@@H]1CN([C@H](C)CO)S(=O)(=O)c2ccc(C#CC3(O)CCCC3)cc2O[C@H]1CN(C)C(=O)Nc1ccccc1,inactive
17,C[C@H]1CCCCO[C@@H](CN(C)C(=O)Nc2ccc3c(c2)OCO3)[C@@H](C)CN([C@@H](C)CO)C(=O)c2cc(NC(=O)Nc3ccc(F)cc3)ccc2O1,inactive
18,O=C(O)CCn1ccnc1,inactive
19,O=C(N[C@H]1CCS(=O)(=O)C1)N1CCCCC1,inactive
20,C[C@]1(C(=O)NCc2ccccc2)c2ccccc2C(=O)N(Cc2ccccc2)[C@H]1c1ccc(COC(=O)NCCCCCC(=O)NO)cc1,inactive
21,COc1ccc2c3c([nH]c2c1)[C@H](CO)N(Cc1ccc(cc1)Cl)C[C@]13CCN(CCc2ccccc2)CC1,active
22,COc1ccc(S(=O)(=O)N(C)C[C@@H]2OCCCC[C@@H](C)Oc3ccc(NC(=O)CCCCCC(=O)Nc4ccccc4N)cc3C(=O)N([C@H](C)CO)C[C@@H]2C)cc1,inactive
23,COc1ccc(NC(=O)Nc2cccc3c2O[C@H](CN(C)Cc2ccc(C(F)(F)F)cc2)[C@@H](C)CN([C@@H](C)CO)C3=O)cc1,inactive
24,COc1ccc(-c2cc(=O)c3c(OC)c(OC)c(OC)c(OC)c3o2)cc1,inactive

row,Structure (SMILES),cytotoxicity call
1,C[C@@H]1CCCCO[C@@H](CN(C)Cc2ccccc2)[C@H](C)CN([C@H](C)CO)C(=O)c2cc(NC(=O)Nc3ccc4c(c3)OCO4)ccc2O1,inactive
2,C[C@@H]1CN([C@H](C)CO)C(=O)c2cc(NS(=O)(=O)c3cccs3)ccc2O[C@H]1CN(C)S(=O)(=O)c1cccs1,active
3,C[C@@H]1CN([C@@H](C)CO)C(=O)c2cc(NC(=O)Nc3ccccc3)ccc2O[C@@H](C)CCCCO[C@@H]1CN(C)S(=O)(=O)c1ccc(Cl)cc1,inactive
4,C[C@H]1CN([C@@H](C)CO)C(=O)c2ccccc2-c2ccccc2CO[C@H]1CN(C)C(=O)Nc1ccc(F)cc1,inactive
5,O=C(N[C@@H](c1ccc2c(c1)OCO2)c1ccccn1)C1CCN(CCOc2ccc(Cl)cc2Cl)CC1,inactive
6,CN(C)C(=O)c1ccc(-c2cccc(-c3nc(C(=O)NCc4ccccc4)cc4c3[C@@H](CCO)N([S@@](=O)C(C)(C)C)C4)c2)cc1,inactive
7,C[C@@H]1CCCCO[C@H](CN(C)S(=O)(=O)c2ccc(F)cc2)[C@H](C)CN([C@H](C)CO)C(=O)c2cc(NC(=O)Nc3ccc(F)cc3)ccc2O1,active
8,C[C@H]1CCCCO[C@H](CN(C)CC2CCCCC2)[C@@H](C)CN([C@@H](C)CO)C(=O)c2cc(NS(=O)(=O)c3ccc(F)cc3)ccc2O1,active
9,COCC(=O)Nc1ccc2c(c1)C(=O)N(C)[C@@H]1CC[C@H](CC(=O)NCc3ccc(OC)cc3)O[C@H]1CO2,inactive
10,C[C@@H]1CCCCO[C@H](CN(C)C(=O)Nc2ccc(C(F)(F)F)cc2)[C@@H](C)CN([C@@H](C)CO)C(=O)c2cc(NC(=O)c3ccccc3)ccc2O1,inactive
11,C[C@H]1CN([C@@H](C)CO)C(=O)c2cc(C#Cc3ccccc3F)cnc2O[C@H]1CN(C)C(=O)C1CCOCC1,inactive
12,C[C@H](CO)N1C[C@H](C)[C@H](CN(C)S(=O)(=O)c2ccccc2)Oc2ccc(NS(=O)(=O)c3ccc(F)cc3)cc2C1=O,inactive
13,Cn1cnc(S(=O)(=O)N[C@@H]2CC[C@H](CC(=O)NCC3CC3)O[C@H]2CO)c1,inactive
14,Cc1noc(C)c1NC(=O)N(C)C[C@H]1OCCCC[C@H](C)Oc2ccc(NC(=O)C3CCCCC3)cc2C(=O)N([C@@H](C)CO)C[C@@H]1C,inactive
15,CC(C)NC(=O)N(C)C[C@@H]1Oc2ncc(-c3ccc(C(=O)N(C)C)cc3)cc2C(=O)N([C@@H](C)CO)C[C@H]1C,inactive
16,NC(=O)CCC(N)C(=O)O (stereo unspecified),active
17,C[C@@H]1CCCCO[C@@H](CN(C)C(=O)CCC(F)(F)F)[C@H](C)CN([C@@H](C)CO)C(=O)c2cc(NC(=O)CCC(F)(F)F)ccc2O1,inactive
18,C[C@H]1CN([C@@H](C)CO)C(=O)c2cc(Br)cnc2O[C@@H]1CN(C)S(=O)(=O)c1ccccc1,inactive
19,C[C@@H]1CCCCO[C@H](CN(C)C(=O)CCC(F)(F)F)[C@@H](C)CN([C@@H](C)CO)C(=O)c2cc(NC(=O)Cc3ccccc3)ccc2O1,inactive
20,CN1N=C2CCN(C(=O)[C@@H](COCc3ccccc3)NC(=O)C(C)(C)N)C[C@@]2(Cc2ccccc2)C1=O,inactive
21,C[C@H](CO)N1C[C@H](C)[C@H](CN(C)Cc2ccc(C(F)(F)F)cc2)OCCCC[C@H](C)Oc2ccc(NC(=O)CCCN(C)C)cc2C1=O,active
22,CCOC(=O)c1c(CN2CCN(Cc3ccccc3)CC2)n(-c2ccccc2)c2cc(Br)c(O)cc12,inactive
23,C=C[C@H]1[C@H](O[C@H]2O[C@@H](CO)[C@@H](O)[C@@H](O)[C@@H]2O)OC=C(C(=O)OC)[C@H]1CCOC(=O)c1cc(O)c(O)c(O)c1,inactive
